According to PubChem BioAssay (Tox21):
Values without a mark were called inactive. Records with an inconclusive call do not appear. Entries that show only a call come without a potency. The source made the active and inactive calls. Calls follow the shape of the dose curve; as a rule, active = well fitted curve in the direction sought with a large enough effect in the repeat runs; inconclusive = weak or mixed curves; inactive = no such curve, though single readings can be large; an effect the other way counts as inactive or inconclusive.

Experiments:
[1] = A CellTox Green Cytotoxicity Assay to monitor cytotoxicity in HEK293 cells - 40 hour (AID 1224871); also: nearly all actives have a fitted effect of over 45% in size
In short: (§1)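 Seeding of HEK293 cells together with cytotoxicity dye preceded a 5 h incubation at 37 C/5% CO2. Test compounds in DMSO were then added and fluorescence monitored across 40 h.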

[2] = qHTS RealTime-Glo MT Cell Viability Assay in HepG2 cells - 8 hour (AID 1224873); also: nearly all actives have a fitted effect of over 55% in size; also: potency is read from the fitted curve at half-maximal effect
In short: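 HepG2 cells (600/well) mixed with RealTime-Glo MT reagent, settled 5 h at 37 C/5% CO2 before compound addition. Nonlytic NanoLuc luminescence from viable-cell prosubstrate reduction read repeatedly during 40 h treatment at 37 C.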

[3] = A CellTox Green Cytotoxicity Assay to monitor cytotoxicity in HEK293 cells - 24 hour (AID 1224875); also: nearly all actives have a fitted effect of over 45% in size; also: potency is read from the fitted curve at half-maximal effect
In short: as §1

[4] = A CellTox Green Cytotoxicity Assay to monitor cytotoxicity in HepG2 cells - 16 hour (AID 1224876); also: nearly all actives have a fitted effect of over 45% in size; also: potency is read from the fitted curve at half-maximal effect
In short: (§2)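 Nonlytic assay: viable cells exclude the dye, so fluorescence scales with cell death. HepG2 at 600 cells/well, compounds added after 5 h, signal read across 40 h.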

[5] = qHTS RealTime-Glo MT Cell Viability Assay in HepG2 cells - 32 hour (AID 1224877); also: nearly all actives have a fitted effect of over 55% in size
In short: (§3)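 Compound treatment began 5 h after plating HepG2 cells (600/well) with NanoLuc luciferase and prosubstrate. Plates stayed at 37 C for 40 h; luminescence was captured at six time points, 0 h through 40 h.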

[6] = A CellTox Green Cytotoxicity Assay to monitor cytotoxicity in HepG2 cells - 24 hour (AID 1224878); also: nearly all actives have a fitted effect of over 45% in size; also: potency is read from the fitted curve at half-maximal effect
In short: as §2

[7] = A CellTox Green Cytotoxicity Assay to monitor cytotoxicity in HepG2 cells - 40 hour (AID 1224879); also: nearly all actives have a fitted effect of over 40% in size; also: potency is read from the fitted curve at half-maximal effect
In short: as §2

[8] = qHTS RealTime-Glo MT Cell Viability Assay in HEK293 cells - 0 hour (AID 1224880)
In short: (§4)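 Tox21 screen in HEK293 using RealTime-Glo MT chemistry, with cells and reagent co-dispensed. Luminescence proportional to viable cell number was captured at intervals during 40 h compound exposure at 37 C.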

[9] = A CellTox Green Cytotoxicity Assay to monitor cytotoxicity in HEK293 cells - 32 hour (AID 1224881); also: nearly all actives have a fitted effect of over 40% in size; also: potency is read from the fitted curve at half-maximal effect
In short: as §1

[10] = A CellTox Green Cytotoxicity Assay to monitor cytotoxicity in HepG2 cells - 0 hour (AID 1224882); also: nearly all actives have a fitted effect of over 35% in size
In short: as §2

[11] = A CellTox Green Cytotoxicity Assay to monitor cytotoxicity in HepG2 cells - 32 hour (AID 1224883); also: nearly all actives have a fitted effect of over 50% in size; also: potency is read from the fitted curve at half-maximal effect
In short: as §2

[12] = A CellTox Green Cytotoxicity Assay to monitor cytotoxicity in HEK293 cells - 8 hour (AID 1224884); also: nearly all actives have a fitted effect of over 35% in size; also: potency is read from the fitted curve at half-maximal effect
In short: as §1

[13] = qHTS RealTime-Glo MT Cell Viability Assay in HepG2 cells - 16 hour (AID 1224885); also: nearly all actives have a fitted effect of over 50% in size; also: potency is read from the fitted curve at half-maximal effect
In short: as §3

[14] = A CellTox Green Cytotoxicity Assay to monitor cytotoxicity in HEK293 cells - 16 hour (AID 1224888); also: nearly all actives have a fitted effect of over 35% in size; also: potency is read from the fitted curve at half-maximal effect
In short: as §1

[15] = qHTS RealTime-Glo MT Cell Viability Assay in HepG2 cells - 0 hour (AID 1224889); also: nearly all actives have a fitted effect of over 50% in size
In short: as §3

[16] = A CellTox Green Cytotoxicity Assay to monitor cytotoxicity in HepG2 cells - 8 hour (AID 1224890); also: nearly all actives have a fitted effect of over 45% in size; also: potency is read from the fitted curve at half-maximal effect
In short: as §2

[17] = qHTS RealTime-Glo MT Cell Viability Assay in HEK293 cells - 24 hour (AID 1224886); also: nearly all actives have a fitted effect of over 50% in size; also: potency is read from the fitted curve at half-maximal effect
In short: (§5)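 Quantitative high-throughput screen of the Tox21 10K library in HEK293: cells and RealTime-Glo reagents plated together, compound added at 5 h, luminescence monitored through 40 h at 37 C.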

[18] = qHTS RealTime-Glo MT Cell Viability Assay in HEK293 cells - 8 hour (AID 1224887); also: nearly all actives have a fitted effect of over 50% in size; also: potency is read from the fitted curve at half-maximal effect
In short: as §4

[19] = qHTS RealTime-Glo MT Cell Viability Assay in HEK293 cells - 40 hour (AID 1224874); settings: RealTime-Glo luminescence; max response: active compounds read low; also: nearly all actives have a fitted effect of over 50% in size; also: potency is read from the fitted curve at half-maximal effect
In short: as §4

[20] = qHTS RealTime-Glo MT Cell Viability Assay in HEK293 cells - 16 hour (AID 1224872); also: nearly all actives have a fitted effect of over 50% in size; also: potency is read from the fitted curve at half-maximal effect
In short: as §5

In the case of `CNCc1ccc(NC(=O)c2c[nH]c3c2C(=O)CCC3)cc1`, the Potency [1] is reported as “inactive”, the Potency [2] is reported as “inactive” and the Potency [3] is reported as “inactive”. For the same molecule, the Potency [4] was “inactive”, the Potency [5] was “inactive” and the Potency [6] was “inactive”. For the same molecule, the Potency [7] was “inactive”, the Potency [8] was “inactive” and the Potency [9] was “inactive”. The Potency [10] was “inactive”, the Potency [11] was “inactive” and the Potency [12] was “inactive”. For the same molecule, the Potency [13] was “inactive”, the Potency [14] was “inactive” and the Potency [15] was “inactive”. The Potency [16] was “inactive”.

With `CC(C)c1ccc(C#N)cc1` the Potency [1] was “inactive”, the Potency [2] was “inactive” and the Potency [3] was “inactive”. For the same molecule, the Potency [5] was “inactive”, the Potency [7] was “inactive” and the Potency [8] was “inactive”. For the same molecule, the Potency [9] was “inactive”, the Potency [10] was “inactive” and the Potency [11] was “inactive”. The Potency [12] was “inactive”, the Potency [13] was “inactive” and the Potency [17] was 17.4 µM (active). The Potency [18] was “inactive”, the Potency [14] was “inactive” and the Potency [15] was “inactive”.

For `Cc1cccc(C)c1NC(=O)c1cc(S(N)(=O)=O)c(Cl)cc1O`, the Potency [1] was “inactive”, the Potency [2] was “inactive” and the Potency [3] was “inactive”. The Potency [4] was “inactive”, the Potency [5] was “inactive” and the Potency [6] was “inactive”. For the same molecule, the Potency [7] was “inactive”, the Potency [8] was “inactive” and the Potency [9] was “inactive”. For the same molecule, the Potency [10] was “inactive”, the Potency [11] was “inactive” and the Potency [12] was “inactive”. For the same molecule, the Potency [13] was “inactive”, the Potency [18] was “inactive” and the Potency [14] was “inactive”. For the same molecule, the Potency [15] was “inactive”.

For `COC(=O)C1=C(C)NC(C)=C(C(=O)OC(C)(C)CN(C)CCC(c2ccccc2)c2ccccc2)C1c1cccc([N+](=O)[O-])c1` (stereo unspecified), the max response [19] was -18%, the Potency [3] was “inactive” and the Potency [4] was “inactive”. For the same molecule, the Potency [6] was “inactive”, the Potency [7] was “inactive” and the Potency [8] was “inactive”. The Potency [9] was “inactive”, the Potency [10] was “inactive” and the Potency [11] was “inactive”. For the same molecule, the Potency [12] was “inactive”, the Potency [17] was “inactive” and the Potency [18] was “inactive”. For the same molecule, the Potency [14] was “inactive”, the Potency [15] was “inactive” and the Potency [16] was “inactive”.

With `CC/C=C\C/C=C\C/C=C\CCCCCCCC(=O)OCC` the Potency [20] was “inactive”, the Potency [2] was “inactive” and the max response [19] was -15.2%. For the same molecule, the Potency [3] was “inactive”, the Potency [4] was “inactive” and the Potency [6] was “inactive”. For the same molecule, the Potency [7] was “inactive”, the Potency [9] was “inactive” and the Potency [10] was “inactive”. The Potency [11] was “inactive”, the Potency [12] was “inactive” and the Potency [13] was “inactive”. The Potency [18] was “inactive”, the Potency [14] was “inactive” and the Potency [15] was “inactive”. The Potency [16] was “inactive”.

With `CC(=O)OCCC(C)CC(C)(C)C` (stereo unspecified) the Potency [20] was “inactive”, the Potency [2] was “inactive” and the Potency [3] was “inactive”. The Potency [4] was “inactive”, the Potency [5] was “inactive” and the Potency [6] was “inactive”. For the same molecule, the Potency [7] was “inactive”, the Potency [8] was “inactive” and the Potency [9] was “inactive”. For the same molecule, the Potency [10] was “inactive”, the Potency [11] was “inactive” and the Potency [12] was “inactive”. The Potency [13] was “inactive”, the Potency [17] was “inactive” and the Potency [18] was “inactive”. For the same molecule, the Potency [14] was “inactive”, the Potency [15] was “inactive” and the Potency [16] was “inactive”.

With `CC(C)(C)NCC(O)COc1cccc2c1C[C@H](O)[C@H](O)C2` (stereo partly specified) the Potency [2] was “inactive”, the Potency [3] was “inactive” and the Potency [4] was “inactive”. The Potency [6] was “inactive”, the Potency [7] was “inactive” and the Potency [8] was “inactive”. The Potency [9] was “inactive”, the Potency [10] was “inactive” and the Potency [11] was “inactive”. The Potency [12] was “inactive”, the Potency [13] was “inactive” and the Potency [18] was “inactive”. The Potency [14] was “inactive”, the Potency [15] was “inactive” and the Potency [16] was “inactive”.

In the case of `COC1CCC=CO1` (stereo unspecified), the Potency [2] is reported as “inactive”, the max response [19] is reported as 9.69% and the Potency [3] is reported as “inactive”. For the same molecule, the Potency [4] was “inactive”, the Potency [6] was “inactive” and the Potency [7] was “inactive”. For the same molecule, the Potency [8] was “inactive”, the Potency [9] was “inactive” and the Potency [10] was “inactive”. The Potency [11] was “inactive”, the Potency [12] was “inactive” and the Potency [13] was “inactive”. For the same molecule, the Potency [17] was “inactive”, the Potency [18] was “inactive” and the Potency [14] was “inactive”. The Potency [16] was “inactive”.

For `CC12CC3CC(C)(C1)CC(N)(C3)C2`, the Potency [20] was “inactive”, the Potency [2] was “inactive” and the max response [19] was 3.93%. The Potency [3] was “inactive”, the Potency [4] was “inactive” and the Potency [5] was “inactive”. For the same molecule, the Potency [6] was “inactive”, the Potency [7] was “inactive” and the Potency [8] was “inactive”. For the same molecule, the Potency [9] was “inactive”, the Potency [10] was “inactive” and the Potency [11] was “inactive”. The Potency [12] was “inactive”, the Potency [13] was “inactive” and the Potency [18] was “inactive”. For the same molecule, the Potency [15] was “inactive” and the Potency [16] was “inactive”.

With `Nc1ccc(F)cc1` the Potency [2] was “inactive”, the max response [19] was 14.2% and the Potency [3] was “inactive”. The Potency [4] was “inactive”, the Potency [5] was “inactive” and the Potency [6] was “inactive”. The Potency [7] was “inactive”, the Potency [8] was “inactive” and the Potency [9] was “inactive”. For the same molecule, the Potency [10] was “inactive”, the Potency [11] was “inactive” and the Potency [12] was “inactive”. The Potency [13] was “inactive”, the Potency [17] was “inactive” and the Potency [18] was “inactive”. The Potency [15] was “inactive” and the Potency [16] was “inactive”.

For `CCCCCc1ccco1`, the Potency [2] was “inactive”, the max response [19] was 4.73% and the Potency [3] was “inactive”. For the same molecule, the Potency [4] was “inactive”, the Potency [5] was “inactive” and the Potency [6] was “inactive”. The Potency [7] was “inactive”, the Potency [8] was “inactive” and the Potency [9] was “inactive”. The Potency [10] was “inactive”, the Potency [11] was “inactive” and the Potency [12] was “inactive”. For the same molecule, the Potency [13] was “inactive”, the Potency [17] was “inactive” and the Potency [18] was “inactive”. The Potency [14] was “inactive”, the Potency [15] was “inactive” and the Potency [16] was “inactive”.

In the case of `C=Cc1ccc(OC(C)=O)cc1`, the Potency [20] is reported as “inactive”, the Potency [2] is reported as “inactive” and the max response [19] is reported as 18.3%. For the same molecule, the Potency [3] was “inactive”, the Potency [4] was “inactive” and the Potency [5] was “inactive”. For the same molecule, the Potency [6] was “inactive”, the Potency [7] was “inactive” and the Potency [8] was “inactive”. For the same molecule, the Potency [9] was “inactive”, the Potency [10] was “inactive” and the Potency [11] was “inactive”. The Potency [12] was “inactive”, the Potency [13] was “inactive” and the Potency [18] was “inactive”. The Potency [15] was “inactive”.

In the case of `O[C@@H](CNC[C@H](O)[C@H]1CCc2cc(F)ccc2O1)[C@@H]1CCc2cc(F)ccc2O1`, the Potency [20] is reported as 19 µM (active), the Potency [2] is reported as 21.3 µM (active) and the Potency [19] is reported as 19 µM (active). For the same molecule, the Potency [3] was 26.8 µM (active), the Potency [4] was 16.9 µM (active) and the Potency [6] was 10.7 µM (active). For the same molecule, the Potency [7] was 10.7 µM (active), the Potency [9] was 26.8 µM (active) and the Potency [10] was “inactive”. For the same molecule, the Potency [11] was 10.7 µM (active), the Potency [12] was 23.9 µM (active) and the Potency [13] was 21.3 µM (active). For the same molecule, the Potency [17] was 19 µM (active), the Potency [18] was 21.3 µM (active) and the Potency [14] was 26.8 µM (active). For the same molecule, the Potency [16] was 23.9 µM (active).
